The structures appear in SMILES notation. Hit rate of the full screen: of about 69,000 compounds, about 8,600 (12%) showed an effect of 50% or more. For the sample, strong results were picked, then their nearest neighbours and some compounds at random.

This assay concerns Plasmodium berghei. The assay is described as follows: Screen against P. berghei liver stage (PbLuc), transformed with Luciferase, at 10uM. The following applies: tested at 10 uM. Type of assay: functional, HepG2.
For the compound `O=C1CC(c2ccncc2)C2(CCN(C(=O)c3ccnnc3)CC2)N1` (configuration not stated), the INHIBITION is on record as 41.6%.

On to `O=C1CSCN1CC(=O)N1CCCC1c1nc2ccccc2s1` (configuration not stated), for which the INHIBITION came out at 32.3%. The figure for `CC(NC(N)=O)C(=O)N(C)CCCc1cc(-c2ccccc2)no1` (configuration not stated) is 0.375%; for `O=C(c1[nH]nc(C2CC2)c1Cl)N1CCN(S(=O)(=O)c2ccccc2)CC1` it is 77.6%. Then `C[C@]1(O)CN(Cc2ncccc2F)CC[C@@H]1Oc1ccccc1`, with 24.4%; and `CC(=O)N1CCC2(CCCN(C(=O)c3ccccc3)C2)C1` (configuration not stated), with 22.2%; and `COC(=O)c1ccoc1CN(C)CC(=O)NC1CCS(=O)(=O)C1` (configuration not stated), with 17.9%. Then `Cc1cc(C(=O)N2C[C@H](c3ccccc3)[C@@H](N)C2)c2ccc(F)cc2n1`, with 13%; and `c1cc(CN2C[C@@H]3OCCN(CC4CC4)[C@@H]3C2)n[nH]1`, with 59.3%.

For the compound `O=C(CCc1cccs1)N1CCC(N2CCNC2=O)CC1`, the INHIBITION amounted to 27.8%. As to `CCOC(=O)c1nc(CC(=O)Nc2ccc3cc[nH]c3c2)no1`, the INHIBITION was 3.19%.

For the compound `CCN1Cc2ccccc2CC2(CCN(C(=O)N(C)C)CC2)C1=O`, the INHIBITION is on record as 36.5%.

Regarding `CN(C)c1ncccc1C(=O)N1CCCC1Cn1cccn1` (configuration not stated), the INHIBITION was -21.5%. On to `Cn1cc(NC(=O)CNC(=O)N2CCN(c3ccccc3)CC2)cn1`, for which the INHIBITION amounted to 21.5%. Then `CSc1nnc(CC2CCN(C(=O)CCc3cccnc3)CC2)n1C`, with 51.7%. In the case of `Cn1ccnc1C1(O)CCN(C(=O)Cc2ccccc2)CC1`, the INHIBITION was 7.635%. The figure for `Cc1cccc(C(=O)N2CCCC[C@]3(C)NC(=O)CCC[C@H]23)n1` is 31.6%; for `CC(C)CCN1CCc2c(C(=O)N(C)Cc3ccccn3)nn(C)c2C1` it is 48.2%; for `CCOCCCn1c(NC(=O)c2cnc(C)s2)nc2ccccc21` it is 57%.

`CCc1[nH]ncc1C(=O)N1CCOC(c2nc(C)n[nH]2)C1` (configuration not stated): the INHIBITION is reported as 25.6%. In the case of `O=C(C1NCCc2[nH]cnc21)N1CCC2(C=Cc3ccccc32)CC1` (configuration not stated), the INHIBITION is reported as 53%. `CN(C(=O)Nc1ccncc1)C1CCN(c2ccccc2)C1=O` (configuration not stated): the INHIBITION is given as 41.3%.

Turning to `CCNC(=O)N1CCc2ccc(NC(=O)NCC3CC3)cc21`, the INHIBITION came out at 10.7%. Then `O=C(c1cnccn1)N1CCC2(CC1)C(=O)NCC2c1ccccc1` (configuration not stated), with 49.7%; and `Cc1c(CN2CC[C@@H](N3CCC(O)CC3)[C@H](O)C2)[nH]c2ccc(F)cc12`, with 66.9%. With `Cc1nc2c(N(CCC(N)=O)CCc3ccccc3)ncnc2o1`, the INHIBITION was 19.2%.

With `CC(C(=O)N1CCN(c2ncccn2)CC1)n1cncn1` (configuration not stated), the INHIBITION is 10%. Then `CS(=O)(=O)NCCN1CCCC1c1ccc(Cl)cc1` (configuration not stated), with 50.3%; and `O=C(C1CCOC1)N1CCc2ncnc(C3CC3)c2CC1` (configuration not stated), with -13.4%. For the compound `Cc1ccc(C)c(S(=O)(=O)CCN2CCCC2Cn2cccn2)c1` (configuration not stated), the INHIBITION is given as 4.93%. Then `Cc1nc(C(=O)N2CCCC(c3ccc4sc(N)nc4n3)C2)co1` (configuration not stated), with 5.56%; and `Cc1cnn(CC2CCCN2C(=O)CCc2ccc3c(c2)OCO3)c1` (configuration not stated), with 9.64%.

Turning to `Cc1cnc(CN(C)C(=O)C23CNCC2CNC3)[nH]1` (configuration not stated), the INHIBITION is reported as 58.4%. In the case of `OC(CNC1CCSCC1)c1cccc(OCc2ccccc2)c1` (configuration not stated), the INHIBITION worked out at 44.5%. The figure for `CC(C)(C)C(=O)Nc1cnn(-c2ccccc2S(C)(=O)=O)c1` is -0.125%; for `Cc1nccn1-c1cc(CNC(=O)C2CCCO2)ccn1` (configuration not stated) it is 21%; for `Cc1ccc(SCCCNC(=O)c2cn(C3CCC(N)CC3)nn2)cc1` (configuration not stated) it is -164%. For the compound `O=C(C[C@@H]1COC[C@H]2CN(C3CCCC3)C[C@@H]12)N1CCCCO1`, the INHIBITION was determined as 57.1%. The figure for `Clc1ccc(CN2CCCC(Cn3cncn3)C2)c2ncccc12` (configuration not stated) is 35.1%; for `COc1cccc(CN(C)C(=O)CN2CCN(c3nccs3)CC2)c1` it is 60.4%.

Consider `O=C(CN1CCS(=O)(=O)CC1)NC1CCOc2ccccc21` (configuration not stated), for which the INHIBITION is -22.4%. The figure for `CNC(=O)CN1CCO[C@H]2CN(CC3CCOCC3)C[C@H]21` is 13.7%; for `Cc1ncsc1CN1CCOC(C)(C(=O)N(C)C)C1` (configuration not stated) it is 21.1%; for `O=C(C[C@@H]1COC[C@H]2CN(Cc3ccccn3)C[C@@H]12)N1CCOCC1` it is 33%. The figure for `COCCCN1C(=O)c2ccc(C(=O)NCCc3c[nH]cn3)cc2C1=O` is 34.3%; for `Cc1nc(NC2CC2)c2c(n1)c(C)nn2C` it is 29.3%. The figure for `CCOC(=O)[C@H]1CNC[C@@H]1C(F)(F)F` is 35.6%; for `Cc1noc(C)c1C(=O)NCC(c1cccc(F)c1)N(C)C` (configuration not stated) it is -20.19%; for `Cc1nc2c(cc1C(=O)O)CCN(Cc1ccsc1)CC2` it is 20.4%. Regarding `CC(C)Oc1ccc(C(=O)N2CCCSCC2CN(C)C)cc1` (configuration not stated), the INHIBITION is reported as 36.6%.

As to `COc1ccc2c(C)c(C(=O)NC3CCCOC3)oc2c1` (configuration not stated), the INHIBITION is 60.9%. The figure for `CCOC(=O)c1cnn(C2CCN(C(=O)CC3C=CCC3)CC2)c1N` (configuration not stated) is 29.8%; for `COc1c(CNC(c2cccc(F)c2)c2nccn2C)c(C)nn1C` (configuration not stated) it is -16.8%. The figure for `CC1(NC(=O)Cc2csc(-c3ccccc3Cl)n2)CCS(=O)(=O)C1` (configuration not stated) is 34.6%; for `CC(C)(C)C(=O)NCCc1cc2nc(-c3ccncc3)ccn2n1` it is 24.44%. The figure for `COCC(=O)N1C[C@@H](O)[C@H](N2CCN(c3ccccc3)CC2)C1` is 12.39%; for `CC(C)Cn1c(=O)n(CCCn2cccn2)c2cc(C(=O)O)cnc21` it is -18.1%; for `c1ccc(N2CC[C@H](OCC3CC3)[C@@H]2Cc2cccnc2)nc1` it is 37.5%.

On to `CCn1ccc2ccnc(CC3CN(C(=O)c4cnco4)C3)c21`, for which the INHIBITION is 1.62%.

For `CCN1C[C@@H]2CN(c3cc(OC)ncn3)CCC[C@]2(C(=O)O)C1`, the INHIBITION was 47.5%.

Regarding `O=C(N1CCOCC1)[C@@]12CCO[C@@H]1CCN(C1CCC1)C2`, the INHIBITION is 16.8%. `CS(=O)(=O)N1CC[C@H]2O[C@H](C(=O)NCCc3ccncc3)CC[C@H]21`: the INHIBITION came to -35.9%. In the case of `CCn1ccnc1CN1CCCC(CO)(Cc2cccc(Cl)c2)C1` (configuration not stated), the INHIBITION is listed as 79.3%. Consider `CCc1ncc(CN(C)C2CCN(C(C)C)CC2)cn1`, for which the INHIBITION turned out to be -27.1%. Then `Cn1c2c(c(=O)n1C)CN(S(=O)(=O)c1cccs1)CCC2`, with 18.7%. `CC(CN1CCCCCC1)NCc1nncn1C1CCCCC1` (configuration not stated): the INHIBITION is 75.4%. The figure for `CNC(=O)[C@@H]1CC[C@@H]2[C@@H](CCN2Cc2ccccc2F)O1` is 0.804%; for `CCOCC1CN(S(=O)(=O)c2ccccc2)Cc2nccn2C1` (configuration not stated) it is 34%; for `CS(=O)(=O)NCc1cnc2n1CCN(Cc1ccsc1)CC2` it is 30.1%. `Cc1noc(C)c1CN1C(=O)[C@@H]2CC[C@H]1CN(Cc1cccc(O)c1)C2`: the INHIBITION was found to be -77.6%. `CCC(O)CN1CCN(C(=O)c2ccn(C)c(=O)c2)CC1` (configuration not stated): the INHIBITION is 13.3%. Consider `O=C(NCc1csc2ccc(Cl)cc12)c1cc2n(n1)CCNC2`, for which the INHIBITION worked out at 44.4%. Then `CC(C)(C)Oc1ccccc1CNC(=O)C1CCCOC1` (configuration not stated), with 29.8%; and `O=c1c(=CS(=O)(=O)Nc2ccc(Cl)cc2)[nH]c(=O)n2cccc12`, with -51.6%. Then `CN(C)C(=O)C1(c2cnccn2)CCCN1C(=O)Cc1ccsc1` (configuration not stated), with 41%; and `O=C(Cc1ccc2c(c1)CCCC2)N[C@@H]1CC[C@@H](n2ccnc2)[C@@H]1O`, with 64.9%; and `Cc1cc(CC2COc3ccccc3C2)cnc1N` (configuration not stated), with 75.1%. The figure for `CC(=O)N1CCc2[nH]cnc2C12CCN(C(=O)Cc1ccccn1)CC2` is 8.31%; for `O=C(Cn1ccc2ccccc21)Nc1cc(N2CCOCC2)ncn1` it is 30.5%; for `COc1ccc2c(ccn2CC(=O)Nc2n[nH]c(CC(C)C)n2)c1` it is 16%. As for `COc1cc(NCc2ccc(Cl)cc2)c(-c2nn[nH]n2)cc1OC`, the INHIBITION is 22.6%.

In the case of `Cc1cccc(C)c1OCCC(=O)N1CCC(c2nncn2C)CC1`, the INHIBITION is 55.9%.

With `CC(C)c1nc2c(n1C)CCN(Cc1cccc(C(N)=O)c1)C2`, the INHIBITION was found to be 34%. In the case of `O=C(NCCN1CCOC1=O)c1cc(-c2ccccc2)on1`, the INHIBITION amounted to 30.2%.

In the case of `CCC1=NC2(CCC(C(=O)Nc3ccc(F)cc3)CC2)C(=O)N1C` (configuration not stated), the INHIBITION is on record as 42.4%. Take `Cc1cccc(Oc2nccnc2C2CCN(C(=O)C(C)(C)N)CC2)c1`: the INHIBITION is reported as 47.1%. As for `CN(C)S(=O)(=O)c1ccc(CSCC(=O)NC(C)(C)C)o1`, the INHIBITION came to 17.9%.

Take `Cc1ccc(N2CCCN(C(=O)CCc3ccsc3)CC2)nn1`: the INHIBITION is given as 1.04%. Consider `FC(F)CN1CCC(NCc2ccc(-n3cccn3)nc2)CC1`, for which the INHIBITION amounted to 48.2%. As to `Cc1ccc(CN2CCC3(CC2)C(=O)N(CCO)CCN3C)o1`, the INHIBITION is 18.6%. Then `CCCOCCCNc1nccc(-c2cn(C)nc2C)n1`, with -49.8%; and `CO[C@H]1CN(C(=O)OC(C)(C)C)CC1NCc1ccco1` (some centres not stated), with 74%; and `CC/N=c1\nc(NCC)nc2n1C(O)(Nc1cccc(Cl)c1Cl)CS2` (configuration not stated), with 28.6%. `CN(CC(=O)N(C)C1CCCCC1)C1CCc2ccccc21` (configuration not stated): the INHIBITION is given as 37.2%. As to `Cc1nc(CN(C)C2CCN(Cc3cccc4cccnc34)C2)no1` (configuration not stated), the INHIBITION is 25.3%. Then `CC(C)NC(=O)[C@@H]1CN(Cc2ccc3c(c2)OCO3)C[C@H]2OCC[C@H]21`, with 26.5%; and `O=C(C1CCS(=O)(=O)C1)N1CCN(c2cnccn2)CC1` (configuration not stated), with 16.7%; and `CN(C(=O)Cn1nc(-c2ccc(F)cc2)ccc1=O)C1CCS(=O)(=O)C1` (configuration not stated), with 13.4%.

With `CN(C)[C@H]1CCCCN(C(=O)CCc2csc(N)n2)C1`, the INHIBITION is 16.8%. The figure for `c1ccc(CN2CCCC3(CCN(CC4CCCO4)CC3)C2)nc1` (configuration not stated) is 62%; for `Fc1cnc(N2CCCC3(CCN(Cc4cccs4)C3)C2)nc1` (configuration not stated) it is 57.9%; for `CSc1cc2c(cc1NC(=O)NCC(C)(C)C(N)=O)OCCO2` it is 48.5%.

Source of the values: ChEMBL document CHEMBL4513216, “Probing the Open Global Health Chemical Diversity Library for Multistage-Active Starting Points for Next-Generation Antimalarials” (ACS Infect Dis, 2020).
